Test results: PubChem BioAssay (NCATS)
Values joined by “and” are separate entries in the source; they are usually repeats but may differ in a detail not shown here. Identical values can stand only once. Results filed as inconclusive are left out. Active and inactive are the calls of the source. Unless noted, calls follow the shape of the dose curve; as a rule, active = well fitted curve in the direction sought with a large enough effect; inconclusive = small, poorly fitted or top-dose-only effect, or another doubt; inactive = no such curve, though single readings can be large; an effect the other way counts as inactive or inconclusive.

Experiments:
CAOV3 = experiment: Primary qHTS to identify gynecologic anti-cancer compounds using libraries of approved drugs and bioactive compounds (AID 1345084); details: Gynecologic cancer cell panel viability, ATPlite luminescence, 48 h; series mostly up to 57.5 µM; also: % is scaled to controls: 0 for no effect and ±100 for the full control effect; nearly all actives have a fitted effect of over 55% in size
Outline: (§1)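 Cells, 1,000 per well, plated 16 h, then exposed 48 h at 37 C to compounds. Viability by ATPlite luminescence after 15 min at room temperature.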

CASKI = experiment: as above; details: Gynecologic cancer cell panel viability, ATPlite luminescence, 48 h; series mostly up to 57.5 µM
Outline: as §1

Es-2 = experiment: as above; details: Gynecologic cancer cell panel viability, ATPlite luminescence, 48 h; series mostly up to 57.5 µM
Outline: as §1

HeLa = experiment: as above; details: Gynecologic cancer cell panel viability, ATPlite luminescence, 48 h; series mostly up to 57.5 µM
Outline: as §1

Hek293T = experiment: as above; details: Gynecologic cancer cell panel viability, ATPlite luminescence, 48 h, control line for the selectivity index; series mostly up to 57.5 µM
Outline: as §1

JEG-3 = experiment: as above; details: Gynecologic cancer cell panel viability, ATPlite luminescence, 48 h; series mostly up to 57.5 µM
Outline: as §1

Tov112D = experiment: as above; details: Gynecologic cancer cell panel viability, ATPlite luminescence, 48 h; series mostly up to 57.5 µM
Outline: as §1

[1] = Drug repurposing screens with cells derived from glioblastoma tumor samples (AID 1345199); details: GBM patient neurospheres viability, ATP luminescence, 48 h; also: nearly all actives have a fitted effect of over 40% in size; also: potency is read from the fitted curve at half-maximal effect; as to activity, negative = cell killing: % is scaled to controls: 0 for no effect and ±100 for the full control effect
Outline: (§2)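 Primary testing used CD133+ neurospheres from four GBM patients, seven concentrations, 48 h exposure and ATP-based viability; confirmation added three slower-growing patient lines.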

astro = experiment: as above; details: viability, ATP luminescence, 48 h; series mostly up to 45.9 µM
Outline: as §2

[2] = molecular target: Nuclear receptor subfamily 1 group I member 2 (Rattus norvegicus) (UniProt Q9R1A7); experiment: qHTS assay for small molecule activators of the rat pregnane X receptor (rPXR) signaling pathway (AID 651751; call rule not given here; also: 0% is about no effect); details: rPXR reporter cells, luciferase (One-Glo), 24 h
Nuclear receptor subfamily 1 group I member 2 (Rattus norvegicus), sequence (Q9R1A7 whole entry, looked up): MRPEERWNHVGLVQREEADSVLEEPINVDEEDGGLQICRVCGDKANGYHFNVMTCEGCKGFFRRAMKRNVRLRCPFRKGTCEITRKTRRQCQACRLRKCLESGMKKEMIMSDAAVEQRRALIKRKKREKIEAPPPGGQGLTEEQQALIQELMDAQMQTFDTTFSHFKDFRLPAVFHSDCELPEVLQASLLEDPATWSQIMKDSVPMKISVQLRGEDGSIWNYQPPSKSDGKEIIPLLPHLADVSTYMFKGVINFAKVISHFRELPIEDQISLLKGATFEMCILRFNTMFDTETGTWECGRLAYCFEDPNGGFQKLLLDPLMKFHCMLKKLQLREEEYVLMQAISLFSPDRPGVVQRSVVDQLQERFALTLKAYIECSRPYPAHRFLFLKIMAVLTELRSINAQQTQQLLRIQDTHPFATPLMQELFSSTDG

[3] = qHTS assay for small molecule activators of the human pregnane X receptor (PXR) signaling pathway (AID 720659; call rule not given here; also: 0% is about no effect)
C33A = experiment: Primary qHTS to identify gynecologic anti-cancer compounds using libraries of approved drugs and bioactive compounds (AID 1345084); details: Gynecologic cancer cell panel viability, ATPlite luminescence, 48 h; series mostly up to 57.5 µM; also: % is scaled to controls: 0 for no effect and ±100 for the full control effect; nearly all actives have a fitted effect of over 55% in size
Outline: as §1

PA-1 = experiment: as above; details: Gynecologic cancer cell panel viability, ATPlite luminescence, 48 h; series mostly up to 57.5 µM
Outline: as §1

SKOV3 = experiment: as above; details: Gynecologic cancer cell panel viability, ATPlite luminescence, 48 h; series mostly up to 57.5 µM
Outline: as §1

Tov-21-G = experiment: as above; details: Gynecologic cancer cell panel viability, ATPlite luminescence, 48 h; series mostly up to 57.5 µM
Outline: as §1

WaGa = experiment: qHTS assay to identify novel small-molecules to repurpose for Merkel cell carcinoma treatment (AID 1296009); details: MCC and control cell lines, CellTiter-Glo viability, 72 h; series mostly up to 46 µM; also: nearly all actives have a fitted effect of over 60% in size; also: potency is read from the fitted curve at half-maximal effect
Outline: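 Cell viability, measured as CellTiter-Glo luminescence, was normalized between DMSO and no-cell wells. The cells had been exposed to 8- or 11-point compound dilutions for 72 hr at 37 degree celsius.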

OV90 = experiment: Primary qHTS to identify gynecologic anti-cancer compounds using libraries of approved drugs and bioactive compounds (AID 1345084); details: Gynecologic cancer cell panel viability, ATPlite luminescence, 48 h; series mostly up to 57.5 µM; also: % is scaled to controls: 0 for no effect and ±100 for the full control effect; nearly all actives have a fitted effect of over 55% in size
Outline: as §1

[4] = at 45.9 µM (top of the series), tumour line B
[5] = at 45.9 µM (top of the series), tumour line D
[6] = at 46 µM (top of the series), tumour line A
[7] = at 46.1 µM (top of the series), tumour line C

NC(=O)c1ncn([C@@H]2O[C@H](CO)[C@@H](O)[C@H]2O)n1
inactive: Potency (CAOV3) | Potency (CASKI) | Potency (Es-2) | Potency (HeLa) | Potency (Hek293T) | Potency (JEG-3) | Potency (Tov112D) | activity, negative = cell killing [1, 4] -11% | activity, negative = cell killing [1, 5] -8.98% | activity, negative = cell killing [1, 6] -27.6% | activity, negative = cell killing [1, 7] -10.2% | Potency (astro) | max response [2] -13.6% | outcome [3]

CN(C)CCC=C1c2ccccc2CCc2ccccc21
inactive: Potency (C33A) | Potency (CAOV3) | Potency (CASKI) | Potency (Es-2) | Potency (HeLa) | Potency (JEG-3) | Potency (PA-1) | Potency (SKOV3) | Potency (Tov-21-G) | Potency (Tov112D) | max response [2] 4.03% and -3.34%

CCCCCCCCCCCCCCCC(=O)NCCO
inactive: Potency (WaGa) | Potency (C33A) | Potency (CASKI) | Potency (Es-2) | Potency (HeLa) | Potency (Hek293T) | Potency (JEG-3) | Potency (OV90) | Potency (PA-1) | Potency (Tov-21-G) | Potency (Tov112D) | activity, negative = cell killing [1, 4] 0.41% | activity, negative = cell killing [1, 5] -8.68% | activity, negative = cell killing [1, 6] -19.5% | activity, negative = cell killing [1, 7] -10.8% | Potency (astro)

CN(C)CCN(Cc1ccccc1)c1ccccn1
active: Potency ([1]; tumour line A) 5.62 µM
inactive: Potency (WaGa) | Potency (C33A) | Potency (CASKI) | Potency (Es-2) | Potency (HeLa) | Potency (JEG-3) | Potency (OV90) | Potency (PA-1) | Potency (SKOV3) | Potency (Tov-21-G) | Potency (Tov112D) | activity, negative = cell killing [1, 4] -8.05% | activity, negative = cell killing [1, 7] -4.16% | Potency (astro)

CN(C)CCCN1c2ccccc2Sc2ccc(Cl)cc21
inactive: activity, negative = cell killing [1, 7] -4.19%
active: Potency (WaGa) 26.6 µM | Potency ([1]; tumour line A) 3.98 µM | Potency ([1]; tumour line B) 15.8 µM | Potency ([1]; tumour line D) 20 µM | Potency (astro) 12.6 µM

CCN(CC)CCSC(=O)C(c1ccccc1)c1ccccc1
inactive: Potency (C33A) | Potency (CAOV3) | Potency (CASKI) | Potency (Es-2) | Potency (HeLa) | Potency (Hek293T) | Potency (JEG-3) | Potency (OV90) | Potency (PA-1) | Potency (SKOV3) | Potency (Tov-21-G) | Potency (Tov112D) | activity, negative = cell killing [1, 4] -17.9% and -28.9% | Potency (astro)
